Screen size: about 5,500 compounds; about 2,000 (36%) were called active. Inconclusive results (about 18%) are left out. No stated cut-off is given here; in the data, active means normalized growth mostly below about 0.91 (no sharp cut-off); inconclusive means no clear call, values can overlap the other calls; inactive means mostly above about 0.92. The list shows a part of the results.
Assay: chemical genetic growth profiling, strain panel (AID 1159580);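 further: tested at 20 µM; growth read once vehicle control cultures reached saturation at 30 °C; 1 = growth at the plate median or of vehicle wells; lower values mean less growth of the strain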
Conditions: S. cerevisiae deletion strains, growth OD

Measured: normalized growth

NNC(=O)COc1ccc(C2SCCS2)cc1
inactive: locus YBL105C, strain PKC1, active compounds read low 0.962 | locus YBR135W, strain CKS1, active compounds read low 0.954 | locus YBR136W, strain MEC1, active compounds read low 0.986 | locus YBR160W, strain CDC28, active compounds read low 0.96 | locus YDL017W, strain CDC7, active compounds read low 0.971 | locus YDL028C, strain MPS1, active compounds read low 0.964 | locus YDL108W, strain KIN28, active compounds read low 0.97 | locus YDR052C, strain DBF4, active compounds read low 0.969 | locus YDR226W, strain ADK1, active compounds read low 0.962 | locus YFR003C, strain YPI1, active compounds read low 0.974 | locus YFR028C, strain CDC14, active compounds read low 0.973 | locus YIL147C, strain SLN1, active compounds read low 0.969 | locus YJR016C, strain ILV3, active compounds read low 0.939 | locus YKL193C, strain SDS22, active compounds read low 0.927 | locus YMR001C, strain CDC5, active compounds read low 0.95 | locus YNL006W, strain LST8, active compounds read low 0.945 | locus YNL161W, strain CBK1, active compounds read low 0.941 | locus YNL222W, strain SSU72, active compounds read low 0.934 | locus YOR329C, strain SCD5, active compounds read low 0.972 | locus YPL209C, strain IPL1, active compounds read low 0.965 | locus YPR025C, strain CCL1, active compounds read low 0.954
active: locus YDL101C, strain DUN1, active compounds read low 0.337 | locus YDL214C, strain PRR2, active compounds read low 0.16 | locus YDR477W, strain SNF1, active compounds read low 0.197 | locus YER123W, strain YCK3, active compounds read low 0.148 | locus YER133W, strain GLC7, active compounds read low 0.4 | locus YFR019W, strain FAB1, active compounds read low 0.144 | locus YGR040W, strain KSS1, active compounds read low 0.233 | locus YGR052W, strain FMP48, active compounds read low 0.152 | locus YGR092W, strain DBF2, active compounds read low 0.13 | locus YHR030C, strain SLT2, active compounds read low 0.104 | locus YHR079C, strain IRE1, active compounds read low 0.127 | locus YHR082C, strain KSP1, active compounds read low 0.188 | locus YHR205W, strain SCH9, active compounds read low 0.162 | locus YJL095W, strain BCK1, active compounds read low 0.128 | locus YJL157C, strain FAR1, active compounds read low 0.163 | locus YJR066W, strain TOR1 (second series), active compounds read low 0.156 | locus YJR066W, strain TOR1, active compounds read low 0.159 | locus YKL048C, strain ELM1, active compounds read low 0.215 | locus YKL067W, strain YNK1, active compounds read low 0.141 | locus YKL101W, strain HSL1, active compounds read low 0.153 | locus YKL203C, strain TOR2, active compounds read low 0.209 | locus YLR113W, strain HOG1, active compounds read low 0.171 | locus YLR133W, strain CKI1, active compounds read low 0.194 | locus YLR403W, strain SFP1, active compounds read low 0.152 | locus YML070W, strain DAK1, active compounds read low 0.145 | locus YMR205C, strain PFK2 (second series), active compounds read low 0.151 | locus YMR277W, strain FCP1, active compounds read low 0.85 | locus YNL020C, strain ARK1, active compounds read low 0.195 | locus YNL183C, strain NPR1, active compounds read low 0.187 | locus YNL207W, strain RIO2, active compounds read low 0.829 | locus YNL307C, strain MCK1 (second series), active compounds read low 0.157 | locus YOL136C, strain PFK27, active compounds read low 0.159 | locus YOR061W, strain CKA2, active compounds read low 0.115 | locus YOR119C, strain RIO1, active compounds read low 0.183 | locus YOR231W, strain MKK1, active compounds read low 0.159 | locus YPL031C, strain PHO85, active compounds read low 0.201 | locus YPL153C, strain RAD53, active compounds read low 0.181 | locus YPL204W, strain HRR25, active compounds read low 0.234 | locus YPL256C, strain CLN2, active compounds read low 0.173 | locus YPR106W, strain ISR1, active compounds read low 0.575 | locus YPR111W, strain DBF20, active compounds read low 0.608 | strain NNK1, active compounds read low 0.24
